LANA DNA inh: inhibitors of KSHV LANA C-terminal domain DNA binding; inhibition, % at 9 µM; MBP-C-LANA/FAM-LBS DNA binding, fluorescence polarization; 0.078% of 340,000 active; AID 504423;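 active means highest replicate inhibition at or above 60% at 9 µM, even if other replicates fall short; inactive means all replicates below 60% inhibition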
ZTA DNA inh: counter-screen for EBNA-1 inhibitors: inhibitors of Epstein-Barr virus ZTA; P03206; ZTA-DNA binding, fluorescence polarization; inhibition, % at 11 µM; 0.15% of 320,000 active; AID 2234; in the data active means inhibition above about 33%
Target sequence (P03206 whole entry, looked up): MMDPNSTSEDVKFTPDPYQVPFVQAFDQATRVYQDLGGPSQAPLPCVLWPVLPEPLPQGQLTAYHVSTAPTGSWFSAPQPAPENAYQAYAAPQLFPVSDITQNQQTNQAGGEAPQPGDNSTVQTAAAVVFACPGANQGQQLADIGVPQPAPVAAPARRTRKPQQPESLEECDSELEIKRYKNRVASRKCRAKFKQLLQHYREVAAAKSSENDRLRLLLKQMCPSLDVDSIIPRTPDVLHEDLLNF
E coli Lon inh: inhibits E. coli Lon protease | AID 602123 | 0.42% of 360,000 active | P0A9M0 | inhibition, % at 7.94 µM | purified E. coli Lon protease, fluorescence polarization; in the data active means inhibition above about 13%, passing the limit was not always enough
EBNA-1 inhibitor: blocks EBNA-1 binding to DNA | inhibition, % at 14.8 µM | EBNA-1 DNA binding, fluorescence polarization | AID 1950 | 0.34% of 300,000 active; in the data active means inhibition above about 28%
Keap1-Nrf2 PPI: disrupts human Keap1 binding to Nrf2 peptide | Q14145 | Keap1 Kelch-Nrf2 peptide fluorescence polarization, 1536-well | inhibition, % at 9.4 µM | 0.15% of 340,000 active | AID 504523; in the data active means inhibition above about 12%;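 further: human Keap1 Kelch domain with fluorescein labeled Nrf2 9mer peptide probe; higher means more block of Keap1 binding to Nrf2 peptide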
Zta DNA confirm: confirmation of Epstein-Barr virus ZTA DNA binding inhibitors; shares compounds with ZTA DNA inh; 30% of 320 active; inhibition, % at 11.1 µM; Zta-ZRE DNA binding, fluorescence polarization;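 active means mean inhibition across triplicate runs above the hit threshold derived for the original primary screen, cut at about 33% in these data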
EBNA-1 counter: EBNA-1 DNA binding inhibition, counter-screen for ZTA; shares compounds with ZTA DNA inh; fluorescence polarization; inhibition, % at 14.8 µM; 320 tested, under 10 active; AID 2362; call rule not given here
DNA intercal 2: DNA intercalation in C-LANA counter-screen; shares compounds with LANA DNA inh; Acridine orange-DNA displacement, fluorescence polarization; AC50, µM (doses to about 35 µM); 20 tested, under 10 active;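 active means signal drop with an AC50 no more than ten times the top valid dose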
Keap1 TSA: binders of human Keap1 Kelch domain | shares compounds with Keap1-Nrf2 PPI | Keap1 Kelch thermal shift, delta Tm; active compounds read high | max delta Tm, degrees C | 8% of 400 active | AID 651823; in the data active means max delta Tm above about 0.48 degrees C
Dye-only ctr: dye artifact in Keap1 thermal shift counter-screen. shares compounds with Keap1-Nrf2 PPI. Sypro Orange dye-only thermal melt, no protein, delta Tm; top dose 26 µM. delta Tm, degrees C (concentration not given with the values). 140 tested, under 10 active. AID 651858;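 active means at highest dose tested, delta Tm positive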
E coli Lon conf: E. coli Lon inhibition confirmation; shares compounds with E coli Lon inh; purified E. coli Lon, fluorescence polarization; inhibition, % at 7.94 µM; 31% of 1,400 active; AID 602230; in the data active means inhibition above about 16%
Each line names hits and unclear results; the compound was inactive in the other large screens (follow-up assays come after a bar, where shown). Only some compounds are listed: those with a hit (about 0.85% of all), similar ones and a draw of the others.

O=C1CCC/C1=C/Nc1ccc(Cl)cc1	none
CCNS(=O)(=O)c1ccc2c(c1)n(C)c(=O)n2C	none
O=C1CCCC(O)=C1N=Nc1ccc(C(=O)O)cc1	LANA DNA inh 71 | DNA intercal 2 inactive
Cc1nn(CC(=O)NC2CC2)c(C)c1S(=O)(=O)N(C)C	none (no result: LANA DNA inh, ZTA DNA inh, EBNA-1 inhibitor, Keap1-Nrf2 PPI)
COCCNC(=O)c1cc(-c2ccccc2)nn1CC1CC(c2cccnc2)=NO1 (centres undefined)	ZTA DNA inh active | Zta DNA confirm inactive | EBNA-1 counter inactive
Cc1ccc(S(=O)(=O)/N=C2\C=C(Nc3cccc(C(=O)O)c3)C(=O)c3ccccc32)cc1	ZTA DNA inh 33 | Zta DNA confirm 36 | EBNA-1 counter inactive
COCCN(C(=O)c1ccc(OCC(C)C)cc1)c1c(N)n(Cc2ccccc2)c(=O)[nH]c1=O	none
CCOc1cc(/C=C\c2[nH]c(=O)[nH]c(=O)c2[N+](=O)[O-])ccc1OC(C)CC (centres undefined)	ZTA DNA inh 39 (no result: LANA DNA inh, E coli Lon inh, Keap1-Nrf2 PPI) | Zta DNA confirm 43 | EBNA-1 counter inactive
CC(=O)c1cccc(NC(=O)NNC(=O)c2ccc3ccccc3c2)c1	ZTA DNA inh 76 | Zta DNA confirm inactive | EBNA-1 counter inactive
Cn1c(CCN2CCN(c3ccccn3)CC2)nc2cc(NC(=O)COc3ccc([N+](=O)[O-])cc3)ccc21	ZTA DNA inh 38 | Zta DNA confirm inactive | EBNA-1 counter inactive
Cn1nc(-c2ccccn2)nc2c(=O)n(C)c(=O)nc1-2	ZTA DNA inh 73 | Zta DNA confirm 69 | EBNA-1 counter inactive
Nc1c(/C=C2\C=CC(=O)C(O)=C2)c(=O)nc2sc(CC(=O)N3CCCCC3)nn12	none (no result: LANA DNA inh, ZTA DNA inh, E coli Lon inh, EBNA-1 inhibitor, Keap1-Nrf2 PPI) | DNA intercal 2 inactive
CS(=O)(=O)c1ccc2nc(NC(=O)c3ccc(NS(=O)(=O)c4ccc(F)c(F)c4)cc3)sc2c1	ZTA DNA inh 87 | Zta DNA confirm 39 | EBNA-1 counter inactive
COc1cc(NC(=O)c2ccccc2)c(OC)cc1NC(=O)Cc1ccc(F)cc1	none
CCOC(=O)c1c(NC(=O)Cn2nc(C(=O)O)c3ccccc3c2=O)sc(CC)c1C	ZTA DNA inh 36 | Zta DNA confirm inactive | EBNA-1 counter inactive
C#CCOCCOCCOCCNc1nc(N2CCN(C(=O)CCCCCCCCCCNC(=O)Cn3cc(CCCCCN)nn3)CC2)nc(N2CCN(C(=O)CCCCCCCCCCNC(=O)[C@H]([C@@H](C)CC)n3cc(CCCCN=C(N)N)nn3)CC2)n1	ZTA DNA inh 61 | Zta DNA confirm 48 | EBNA-1 counter inactive
Cc1ccc(NC(=O)c2ccc(NS(=O)(=O)/C=C/c3ccccc3)cc2)nc1	none
CCCn1c(O)c(N=NC(=O)CNC(=O)c2cccnc2)c2ccccc21	none
O=C(N/N=C/c1ccc(OCC(=O)N2CCOCC2)cc1)c1ccccc1Cl	none
C#CCOCCOCCOCCNc1nc(N2CCN(C(=O)CCCCCCCCCCNC(=O)[C@H]([C@@H](C)CC)n3cc(CCCCCN)nn3)CC2)nc(N2CCN(C(=O)CCCCCCCCCCNC(=O)[C@H]([C@@H](C)CC)n3cc(CCCCN=C(N)N)nn3)CC2)n1	ZTA DNA inh 163 | Zta DNA confirm 55 | EBNA-1 counter inactive
CCOc1ccc(NC(=O)CCC(=O)NNC(=O)COc2ccc(C)cc2)cc1	none
COC(=O)c1scc(C)c1NC(=O)c1ccccc1F	none
O=C(Nc1cccc(-c2cn3ccccc3n2)c1)c1cc2ccccc2oc1=O	ZTA DNA inh 36 | Zta DNA confirm 35 | EBNA-1 counter inactive
COc1ccc(C2CC(=O)C=C3c4ccc(OC)cc4CCC32)cc1 (centres undefined)	none (no result: LANA DNA inh, ZTA DNA inh, EBNA-1 inhibitor, Keap1-Nrf2 PPI)
O=C(Nc1ccc(Nc2ccccc2)cc1)c1ccc(Br)cc1	none
CCCn1c2ccccc2c2cnn(CC(=O)N3CCN(C4CCCCC4)CC3)c(=O)c21	none
C#CCOCCOCCOCCNc1nc(N2CCN(C(=O)CCCCCCCCCCNC(=O)[C@H]([C@@H](C)CC)n3cc(CCCCN=C(N)N)nn3)CC2)nc(N2CCN(C(=O)CCCCCCCCCCNC(=O)[C@H](CCCCN)n3cc(C)nn3)CC2)n1	ZTA DNA inh 56 (no result: LANA DNA inh, E coli Lon inh, Keap1-Nrf2 PPI) | Zta DNA confirm 68 | EBNA-1 counter inactive
NS(=O)(=O)c1ccc(CNC(=O)c2cccnc2Cl)cc1	none
Clc1ccc(-c2nnc3sc(-c4ccc(Br)o4)nn23)c(Cl)c1	none
COc1ccccc1CNc1nc(NCCN2CCNC2=O)c2sccc2n1	none (no result: LANA DNA inh, ZTA DNA inh, EBNA-1 inhibitor, Keap1-Nrf2 PPI)
CC1Cc2[nH]c(=S)[nH]c(=O)c2C(c2ccc(F)cc2)O1 (centres undefined)	none (no result: LANA DNA inh, ZTA DNA inh, EBNA-1 inhibitor, Keap1-Nrf2 PPI)
CCc1ccc(S(=O)(=O)/N=C2\C=C(Nc3ccc(C(=O)O)cc3)C(=O)c3ccccc32)cc1	ZTA DNA inh 53 | Zta DNA confirm 52 | EBNA-1 counter inactive
O=C(Nc1cccc2ccccc12)NC1CCCCC1O (centres undefined)	ZTA DNA inh 58 | Zta DNA confirm inactive | EBNA-1 counter inactive
CC(C(=O)O)N1C(=O)/C(=C/C=C/c2ccco2)SC1=S (centres undefined)	LANA DNA inh 104, ZTA DNA inh 58, Keap1-Nrf2 PPI 13 | Zta DNA confirm 73 | EBNA-1 counter inactive | Keap1 TSA 0.77 | Dye-only ctr inactive
CN1CCc2c(sc3c2C(=O)NC(c2ccccn2)N3)C1 (centres undefined)	ZTA DNA inh 40, E coli Lon inh 24 | Zta DNA confirm inactive | EBNA-1 counter inactive | E coli Lon conf inactive
CCOC(=O)C1=CCN(S(=O)(=O)c2ccccc2Cl)C1c1cccc(C)c1 (centres undefined)	none (no result: LANA DNA inh, ZTA DNA inh, EBNA-1 inhibitor, Keap1-Nrf2 PPI)
